# Measured values reported in PubChem BioAssay (NCI).
# The panel holds about 83,000 compounds, 20% with a hit somewhere; the sample as a whole holds those more often.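 Each cell line was grown in a 96-well plate and treated with one concentration of compound for 48 hours. Values below 10 were considered active.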 Unmarked numbers belong to inactive results. The source made the active and inactive calls.
# Legend:
# Assay in all cases: NCI-60 one-dose screen, 48 h (100 = growth as untreated, 0 = no growth, -100 = all killed)
# Settings in all cases: 10 µM unless noted
# HCT-15 colon = tested on: HCT-15 colon
# HT29 colon = tested on: HT29 colon
# SNB-75 CNS = tested on: SNB-75 CNS
# SNB-19 CNS = tested on: SNB-19 CNS
# U251 CNS = tested on: U251 CNS
# SK-MEL-5 melanoma = tested on: SK-MEL-5 melanoma
# UACC-62 melanoma = tested on: UACC-62 melanoma
# LOX IMVI melanoma = tested on: LOX IMVI melanoma
# SK-MEL-28 melanoma = tested on: SK-MEL-28 melanoma
# SK-MEL-2 melanoma = tested on: SK-MEL-2 melanoma
# EKVX NSCLC = tested on: EKVX NSCLC
# SN12C renal = tested on: SN12C renal
# UO-31 renal = tested on: UO-31 renal
# TK-10 renal = tested on: TK-10 renal
# ACHN renal = tested on: ACHN renal
# CAKI-1 renal = tested on: CAKI-1 renal
# A498 renal = tested on: A498 renal
# CCRF-CEM leukemia = tested on: CCRF-CEM leukemia
# MOLT-4 leukemia = tested on: MOLT-4 leukemia
# PC-3 prostate = tested on: PC-3 prostate
Structure (SMILES),growth (HCT-15 colon),growth (HT29 colon),growth (SNB-75 CNS),growth (SNB-19 CNS),growth (U251 CNS),growth (SK-MEL-5 melanoma),growth (UACC-62 melanoma),growth (LOX IMVI melanoma),growth (SK-MEL-28 melanoma),growth (SK-MEL-2 melanoma),growth (EKVX NSCLC),growth (SN12C renal),growth (UO-31 renal),growth (TK-10 renal),growth (ACHN renal),growth (CAKI-1 renal),growth (A498 renal),growth (CCRF-CEM leukemia),growth (MOLT-4 leukemia),growth (PC-3 prostate)
Cn1cc(C(=O)c2nc(-c3c[nH]c4ccccc34)no2)c2ccccc21,25.6%,35.8%,55.6%,91.8%,92.4%,16.8%,60.3%,83.9%,94%,65.3%,50.5%,91.3%,61.6%,68.2%,86.4%,56.9%,95.9%,86.7%,72.5%,
NC(=O)c1cc(Br)ccc1NC(=O)/C=C/c1ccccc1,30.9%,13.9%,-7.05% (active),47.2%,28.7%,12.2%,43%,52.1%,42.2%,47.7%,46.4%,48.3%,37.7%,98.7%,64.4%,53.2%,59.7%,9.57% (active),36.8%,
CCC#CC[C@H](O)C/C=C1/C(=O)C=C[C@@H]1C/C=C\CCCC(=O)OC,3.26% (active),-80.2% (active),43.5%,23.8%,0.174% (active),,,-72.2% (active),,-35.8% (active),23.7%,,-65.4% (active),2.33% (active),-82.8% (active),-18.3% (active),95.7%,,1.17% (active),1.55% (active)
Cn1cc(-c2nonc2-c2c[nH]c3ccc(F)cc23)c2cccnc21,62.3%,99.3%,56.3%,90.2%,84.4%,78.2%,64.4%,85.3%,98.4%,90.1%,63%,85.5%,63.3%,85.9%,78.5%,63.9%,85.1%,83%,63.4%,
COc1cc2nnc3c4cccnc4[nH]c3c2cc1OC,16%,-2.61% (active),51.2%,75.7%,1.26% (active),93.5%,30.8%,12.8%,47.6%,80.1%,73.1%,33%,-52.8% (active),42.9%,-36.7% (active),-14.7% (active),106%,-37.5% (active),,
COC(=O)c1ccc2oc(NC(=O)c3ccc(Nc4ccc([N+](=O)[O-])cc4C)c([N+](=O)[O-])c3)nc2c1,104%,96.8%,97.5%,99%,101%,93.6%,100%,99.7%,108%,101%,79.9%,97.2%,90.7%,100%,104%,89.5%,108%,107%,105%,
COc1ccc(CN2c3ccccc3Sc3ccccc32)cc1O,33.1%,8.73% (active),26.6%,33%,18.5%,,,43.1%,,,36.7%,,24.4%,58.3%,41.7%,36.2%,76.4%,8.29% (active),18.4%,26.1%
Cc1ccc2c(C(C[N+](=O)[O-])c3ccco3)c(-c3ccccc3)[nH]c2c1 (centres undefined),19.5%,5.24% (active),-5.04% (active),38.5%,25.8%,35.6%,35.1%,23.5%,60.3%,9.58% (active),39.8%,39.1%,38.9%,64.2%,30.6%,23.8%,12.3%,14.4%,21%,
Cc1cc(C)nc(SC2=C(Nc3cc(Cl)ccc3O)C(=O)N(Cc3ccccc3)C2=O)n1,92.1% [30 µM],108% [30 µM],81% [30 µM],89.6% [30 µM],87.5% [30 µM],49% [30 µM],70.6% [30 µM],71.1% [30 µM],106% [30 µM],97.6% [30 µM],83.9% [30 µM],91.6% [30 µM],82.4% [30 µM],23.8% [30 µM],88.7% [30 µM],99.7% [30 µM],75.5% [30 µM],22.1% [30 µM],46.3% [30 µM],
Cn1cc(-c2nonc2-c2cn(C)c3ccc(F)cc23)c2cc(F)ccc21,30.8%,12.3%,53.8%,60.1%,45.2%,51.4%,50.6%,57.9%,69%,30.5%,67.9%,61.6%,68.6%,85.9%,70.3%,42%,54.2%,33.6%,29.1%,
O=C1/C(=C/c2ccc(Cl)cc2)SC(=S)N1CCc1ccc(O)cc1,99.7%,117%,71.4%,98.9%,101%,97.1%,78.5%,65.1%,101%,99.7%,93.8%,80.2%,54.6%,80.5%,99.1%,81.3%,87.6%,23.1%,54.3%,
CCOC(=O)n1cc(-c2nonc2-c2cn(C)c3ncccc23)c2cc(F)ccc21,68.8%,83.2%,64.3%,91.6%,77.2%,81.5%,62.2%,83.8%,102%,92.8%,67.3%,79.8%,57.5%,80.8%,74.9%,54.8%,94.8%,85%,66.7%,
CCOC(=O)c1sc2nc(-c3cccc(OC)c3)nc(N3CCOCC3)c2c1C,96.4%,89.9%,95.3%,89.1%,86.9%,85.5%,75.6%,94%,101%,93.2%,87.7%,87.5%,79.7%,98.1%,103%,79.8%,101%,98.4%,93.1%,
Cc1cn2c(/C=C3/C(=O)Nc4c3ccc3ccccc43)c(C(F)(F)F)nc2s1,27%,0.295% (active),-6.4% (active),36.3%,17.5%,24.7%,31.6%,33.6%,58.4%,20%,44.4%,38.2%,34.7%,36.3%,48.5%,34.3%,0.919% (active),16.4%,35.1%,
CCCc1cc(=O)n2c(C(=O)Nc3cccc(C(=O)OCC)c3)c(C(=O)Nc3ccc(F)cc3)sc2n1,66.4% [30 µM],67.5% [30 µM],25.6% [30 µM],43.8% [30 µM],13.2% [30 µM],66.6% [30 µM],104% [30 µM],46.8% [30 µM],88.3% [30 µM],63.4% [30 µM],92.8% [30 µM],28.8% [30 µM],15.7% [30 µM],45% [30 µM],38.9% [30 µM],17.3% [30 µM],8.74% [30 µM] (active),40.9% [30 µM],127% [30 µM],
COC(=O)c1ccc(NC(=O)c2ccc(-c3cccc([N+](=O)[O-])c3)o2)cc1,101%,103%,82.4%,94.4%,100%,97.8%,95.5%,96.1%,100%,98.4%,79%,97.3%,72.9%,111%,94.6%,88%,105%,107%,103%,
CCCCC/C(C=C(C#N)C#N)=C/c1ccccc1,47%,37%,96.6%,67.1%,34.2%,71%,48.9%,2.03% (active),84%,82.4%,106%,81.1%,34.7%,105%,41.6%,81.4%,112%,13.9%,13.4%,
